According to PubChem BioAssay AID1159580 (chemical genetic matrix, 2015):
Several values for one entry are separate records, joined by “and”; a condition that tells them apart may be missing. Identical values can stand only once. About 2,000 (36%) of roughly 5,500 compounds were called active. Roughly 18% stayed inconclusive and do not appear here. Cut-off read from the data, not from the text of the source: active = normalized growth mostly below about 0.91 (no sharp cut-off); inconclusive = no clear call, values can overlap the other calls; inactive = mostly above about 0.92. This is one part of the list.

Test: chemical genetic growth profiling, strain panel (AID 1159580);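 note: tested at 20 µM; growth read once vehicle control cultures reached saturation at 30 °C; 1 = growth at the plate median or of vehicle wells; lower values mean less growth of the strain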
Conditions: S. cerevisiae deletion strains, growth OD

Measured: normalized growth

CCC(C)(C)C(=O)O[C@H]1C[C@@H](C)C=C2C=C[C@H](C)[C@H](CC[C@@H]3C[C@@H](O)CC(=O)O3)[C@H]21
inactive: locus YAL013W, strain DEP1, stronger effect = lower value 0.99 | locus YAL030W, strain snc1, stronger effect = lower value 1.01 | locus YBR009C, strain hhf1, stronger effect = lower value 0.912 | locus YBR021W, strain FUR4, stronger effect = lower value 0.861 | locus YBR171W, strain sec66, stronger effect = lower value 0.998 | locus YBR229C, strain ROT2, stronger effect = lower value 1.01 | locus YCL011C, strain gbp2, stronger effect = lower value 0.944 | locus YCL029C, strain bik1, stronger effect = lower value 1.04 | locus YCL061C, strain MRC1, stronger effect = lower value 1.01 | locus YCL069W, strain vba3, stronger effect = lower value 0.955 | locus YCR088W, strain abp1, stronger effect = lower value 1.02 | locus YDL005C, strain med2, stronger effect = lower value 1.02 | locus YDL035C, strain GPR1, stronger effect = lower value 0.97 | locus YDL040C, strain nat1, stronger effect = lower value 0.997 | locus YDL074C, strain BRE1, stronger effect = lower value 0.866 | locus YDL101C, strain DUN1, stronger effect = lower value 0.98 | locus YDL134C, strain PPH21, stronger effect = lower value 1.01 | locus YDL185W, strain tfp1, stronger effect = lower value 0.955 | locus YDL192W, strain arf1, stronger effect = lower value 1.02 | locus YDR001C, strain nth1, stronger effect = lower value 1.02 | locus YDR069C, strain doa4, stronger effect = lower value 1 | locus YDR101C, strain arx1, stronger effect = lower value 1.04 | locus YDR150W, strain NUM1, stronger effect = lower value 1.01 | locus YDR159W, strain sac3, stronger effect = lower value 0.93 | locus YDR162C, strain NBP2, stronger effect = lower value 0.937 | locus YDR195W, strain ref2 1.01 | locus YDR297W, strain sur2, stronger effect = lower value 0.999 | locus YDR318W, strain mcm21, stronger effect = lower value 1 | locus YDR334W, strain swr1, stronger effect = lower value 0.941 | locus YDR335W, strain msn5, stronger effect = lower value 0.979 | locus YDR388W, stronger effect = lower value 1.02 | locus YDR502C, strain sam2, stronger effect = lower value 1.02 | locus YEL003W, strain gim4, stronger effect = lower value 0.973 | locus YEL037C, strain rad23, stronger effect = lower value 1 | locus YEL061C, strain CIN8 (second series), stronger effect = lower value 0.988 | locus YEL061C, strain CIN8, stronger effect = lower value 0.995 | locus YER016W, strain bim1, stronger effect = lower value 0.953 | locus YER110C, stronger effect = lower value 1.04 | locus YER111C, strain swi4, stronger effect = lower value 1.01 | locus YER155C, strain BEM2 (second series), stronger effect = lower value 1 | locus YER155C, strain BEM2, stronger effect = lower value 0.996 | locus YER167W, strain BCK2, stronger effect = lower value 0.982 | locus YFR010W, strain ubp6, stronger effect = lower value 0.973 | locus YGL078C, strain dbp3, stronger effect = lower value 1.03 | locus YGL086W, strain mad1, stronger effect = lower value 0.991 | locus YGL167C, strain pmr1, stronger effect = lower value 1.01 | locus YGL173C, strain kem1, stronger effect = lower value 0.997 | locus YGL227W, strain vid30, stronger effect = lower value 1.02 | locus YGL240W, strain doc1, stronger effect = lower value 1.03 | locus YGL248W, strain PDE1, stronger effect = lower value 1.01 | locus YGR078C, strain PAC10, stronger effect = lower value 0.966 | locus YGR135W, strain pre9, stronger effect = lower value 1.01 | locus YGR252W, strain gcn5, stronger effect = lower value 0.983 | locus YHR013C, strain ard1, stronger effect = lower value 0.912 | locus YHR030C, strain SLT2, stronger effect = lower value 1.02 and 0.921 | locus YHR079C, strain IRE1 (second series), stronger effect = lower value 1.03 | locus YHR079C, strain IRE1, stronger effect = lower value 0.948 | locus YHR094C, strain hxt1, stronger effect = lower value 1.03 | locus YHR129C, strain ARP1, stronger effect = lower value 1.02 | locus YHR200W, strain rpn10, stronger effect = lower value 1.03 | locus YIL066C, strain RNR3, stronger effect = lower value 0.992 | locus YIL073C, strain SPO22, stronger effect = lower value 0.902 | locus YIL125W, strain kgd1, stronger effect = lower value 1.04 | locus YIR030C, strain dcg1, stronger effect = lower value 1.05 | locus YJL092W, strain hpr5, stronger effect = lower value 1.01 | locus YJL095W, strain BCK1 (second series), stronger effect = lower value 0.951 | locus YJL095W, strain BCK1, stronger effect = lower value 0.893 and 0.915 | locus YJL115W, strain asf1, stronger effect = lower value 1.02 | locus YJL129C, strain trk1, stronger effect = lower value 0.934 | locus YJL134W, strain LCB3, stronger effect = lower value 1.01 | locus YJL154C, strain vps35, stronger effect = lower value 1.01 | locus YJL164C, strain tpk1, stronger effect = lower value 0.919 | locus YJL166W, strain qcr8, stronger effect = lower value 0.955 | locus YJL168C, strain set2, stronger effect = lower value 1.02 | locus YJL187C, strain SWE1 (second series), stronger effect = lower value 0.995 | locus YJL187C, strain SWE1, stronger effect = lower value 0.976 | locus YJR043C, strain POL32, stronger effect = lower value 1.01 | locus YJR066W, strain TOR1, stronger effect = lower value 0.84
active: locus YAL021C, strain ccr4, stronger effect = lower value 0.703 | locus YAL026C, strain drs2, stronger effect = lower value 0.828 | locus YBL061C, strain skt5, stronger effect = lower value 0.855 | locus YBR023C, strain chs3, stronger effect = lower value 0.841 | locus YBR231C, strain swc5, stronger effect = lower value 0.776 | locus YBR279W, strain paf1, stronger effect = lower value 0.851 | locus YCL016C, strain dcc1, stronger effect = lower value 0.909 | locus YDR137W, strain rgp1, stronger effect = lower value 1.35 [resistant] | locus YDR392W, strain spt3, stronger effect = lower value 0.528 | locus YER015W, strain faa2, stronger effect = lower value 0.842 | locus YGL253W, strain hxk2, stronger effect = lower value 0.787 | locus YGR229C, strain SMI1, stronger effect = lower value 0.783 | locus YHR027C, strain rpn1, stronger effect = lower value 0.875 | locus YHR142W, strain chs7, stronger effect = lower value 0.79
